Each structure is given as a SMILES string. The campaign covered roughly 68,000 compounds. About 2,700 (4%) showed an effect of 50% or more. The sample as a whole holds a higher share of strong results than the screen did.

The assay relates to Plasmodium berghei. The assay can be described thus: Screen against P. berghei liver stage (PbLuc), transformed with Luciferase, at 2uM. Format: functional, HepG2. The following applies: tested at 2 uM.
As to `CC(=O)N1Cc2ccccc2C[C@H]1C(=O)N(C)Cc1ccccn1`, the INHIBITION is given as 58.12%.
As for `Cc1ocnc1C(=O)N1CCN(CCOc2ccccc2)CC1`, the INHIBITION is 41.86%.
As for `NCc1cn(CC2CCCN(C(=O)NCc3ccc(Cl)cc3)C2)nn1` (stereo not drawn), the INHIBITION was determined as 62.51%.
As to `Cc1ccc2nc(CN(C)Cc3ccc(C)o3)cc(=O)n2c1`, the INHIBITION was found to be 5.02%.
As for `CN(Cc1nccn1CC(F)(F)F)C(=O)c1ccc(F)cc1F`, the INHIBITION is 73.96%.
With `CS(=O)(=O)N1CC2(CCN(C3COC3)C2)Cc2ccccc21` (stereo not drawn), the INHIBITION is listed as 26.56%.
To `CCc1noc(C(C)N(C)CC(=O)Nc2cccc(C)c2C)n1` (stereo not drawn) belongs 1.73%; to `CC(C)c1nn(C)c(N(C)C)c1CNCCC(=O)NC1CCCCC1`, 39.72%; to `Cc1cc(NC(=O)C(C)Nc2cccc(COCc3ccco3)c2)on1` (stereo not drawn), 55.52%.
Turning to `Cc1ccc2c(c1)C1(CCN(C(N)=O)CC1)CN2CC1CC1`, the INHIBITION stood at 52.12%.
As for `COc1nccc(C(F)(F)F)c1C(=O)O`, the INHIBITION is reported as -16.59%.
Turning to `CN1[C@H](CN2CCCC2)C[C@@H]2CN(C(=O)Cc3cccs3)CC[C@@H]21`, the INHIBITION stood at 10.62%.
Regarding `N#Cc1cccc(S(=O)(=O)N2CCCCC2CCN2CCCC2)c1` (stereo not drawn), the INHIBITION is on record as -8.84%.
To `CCC1(CO)CCN(C(=O)c2cc(COc3ccccc3F)[nH]n2)CC1` belongs -64.06%; to `Cc1cc(CNc2ccc3nc(C)sc3c2)no1`, -32.33%; to `COCc1cccc(NC(C(N)=O)c2ccc(Br)cc2)c1` (stereo not drawn), 0.53%.
Regarding `CC(C)NC(=O)c1nnn(-c2ccccc2)c1C1CC1`, the INHIBITION turned out to be 2.31%.
Regarding `COc1cc(CN2CCCCCC2c2cccs2)cc(OC)c1OC` (stereo not drawn), the INHIBITION is listed as 11.24%.
To `Cc1nc(-c2cc(C(=O)NCCN3CCOCC3)c3ccccn23)cs1` belongs -40.36%; to `CCCS(=O)(=O)NCC1OCCc2cn(CC3CCOCC3)nc21` (stereo not drawn), 12.95%; to `CC(Nc1ncnc2c1CCNC2)c1ccc2c(c1)CCCC2` (stereo not drawn), 48.21%.
Regarding `O=C1O[C@@H]2CN(c3cnccn3)C[C@@H]2N1CCCc1ccc(F)cc1`, the INHIBITION is reported as 51.96%.
Consider `Cc1cc(NCCS(C)(=O)=O)nc2ccccc12`, for which the INHIBITION was determined as -0.6%.
In the case of `COCCC1COC2(CCN(C(=O)c3ccccc3)CC2)C1` (stereo not drawn), the INHIBITION is reported as -40.63%.
As to `CNS(=O)(=O)c1cccc(C(C)NCc2ccccc2)c1` (stereo not drawn), the INHIBITION was 12.75%.
As for `O=C(Nc1ccccc1)N1CCN(Cc2noc(C3CC3)n2)CC1`, the INHIBITION is reported as 31.7%.
For `NS(=O)(=O)c1cnn(CC(=O)Nc2c(Cl)cccc2Cl)c1` the value was 68.04%; for `Cc1ccoc1C1=NNC(=CN2CCn3c(nnc3C(C)C)C2)O1`, 83.22%; for `CC(C)c1cc(N[C@H](C(N)=O)C(C)C)n2nccc2n1`, -48.3%.
Take `COCCOc1ncccc1C(=O)Nc1ccc(-n2cncn2)c(F)c1`: the INHIBITION was 69.41%.
As for `COc1ccc(OCc2nc(C(=O)N3CCCNC(=O)C3)co2)cc1`, the INHIBITION is 22.84%.
On to `CC(Sc1nnc(C2CC2)n1CC(N)=O)c1ccc(Cl)cc1` (stereo not drawn), for which the INHIBITION was found to be -87.32%.
As for `CN(C)CC1CN(C(=O)CCc2ccccc2)Cc2nccn2C1` (stereo not drawn), the INHIBITION worked out at -43.66%.
Consider `Cn1nc(C(=O)N2CCOCC2)cc1C(=O)Nc1ncc(Cl)cc1Cl`, for which the INHIBITION is -47.52%.
Turning to `CC1CN(Cc2noc(C3CC3)n2)CCN1Cc1noc(C2CC2)n1` (stereo not drawn), the INHIBITION is listed as 33.82%.
Turning to `CC(C)S(=O)(=O)N1CCCC(c2nccn2Cc2cccnc2)C1` (stereo not drawn), the INHIBITION is -7.66%.
Turning to `CC(C)N1CCCn2nc(C(=O)NCCc3ccccn3)cc2C1`, the INHIBITION amounted to -31.6%.
On to `Cn1ccnc1CN1CCCN(C(=O)c2ccc3[nH]nnc3c2)CC1`, for which the INHIBITION was found to be -56.99%.
Turning to `Cc1cc(=O)[nH]c(NCCNC(=O)CN2CCCCCC2)n1`, the INHIBITION was 56.93%.
On to `CN(C)c1ccc(NC(=O)NCc2cccnc2N(C)C)cn1`, for which the INHIBITION is on record as 1.63%.
Consider `Cc1ccc(-c2ncc(C(=O)N3CCN4CCCCC4C3)c(O)n2)cc1` (stereo not drawn), for which the INHIBITION worked out at 60.9%.
Turning to `N#Cc1cccc(CN2Cc3nccn3CC(COCC3CC3)C2)c1` (stereo not drawn), the INHIBITION was -17.39%.
To `COc1ccccc1CC(=O)NS(=O)(=O)c1ccc(C(N)=O)cc1` belongs 1.5%; to `O=C(NCC1CC1)C1CN(C(=O)c2cccnc2)CC12CCOCC2` (stereo not drawn), -1.37%; to `COCc1nnc(-c2cccc(C(=O)OC(C)C)c2)o1`, 33.9%.
With `COc1ncnc2c1CCN(C(=O)NCc1cccnc1)CC2`, the INHIBITION was 46.02%.
As for `Cc1cc(N2CCCC2(C)c2nc(C)cc(C(=O)N(C)C)n2)ncn1` (stereo not drawn), the INHIBITION amounted to -27.61%.
For `Cc1cccc(CCC(=O)N2CCOCC2c2c(C)n[nH]c2C)c1` (stereo not drawn) the value was 74.35%; for `CN(C)CCOc1ccc(N(C)S(=O)(=O)c2cnn(C)c2)cc1`, 57.68%; for `Cc1cc(O)n(-c2ccccc2Cl)c(=O)c1C#N`, 3.1%.
For the molecule `CCc1nc(C)c(CN2CCN(c3ncnc4c(C)csc34)CC2)[nH]1`, the INHIBITION is -3.25%.
To `CCOc1ccccc1OC1CCN(C(=O)c2csnn2)CC1` belongs 19.71%; to `COc1ccc(Cn2cc(C(=O)N(C)Cc3cnccn3)nn2)cc1`, -21.09%.
